In the library only some 2.4% were active in any assay of this set; here they are far more common.
ADAM10 inh – human ADAM10 inhibitors, primary screen, biochemical, QFRET, HTS | recombinant ADAM10, EDANS/DABCYL FRET peptide cleavage, 3 h | 370,000 compounds, 0.62% hits | inhibition, % at 7 µM;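 active = inhibition above a per-campaign cutoff equal to the mean of compounds falling between control-based bounds plus 3 SD, cut at about 20% in these data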;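 note: 0% = DMSO wells while the 100% control is not disclosed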
Target sequence (O14672 214-748 limits assumed): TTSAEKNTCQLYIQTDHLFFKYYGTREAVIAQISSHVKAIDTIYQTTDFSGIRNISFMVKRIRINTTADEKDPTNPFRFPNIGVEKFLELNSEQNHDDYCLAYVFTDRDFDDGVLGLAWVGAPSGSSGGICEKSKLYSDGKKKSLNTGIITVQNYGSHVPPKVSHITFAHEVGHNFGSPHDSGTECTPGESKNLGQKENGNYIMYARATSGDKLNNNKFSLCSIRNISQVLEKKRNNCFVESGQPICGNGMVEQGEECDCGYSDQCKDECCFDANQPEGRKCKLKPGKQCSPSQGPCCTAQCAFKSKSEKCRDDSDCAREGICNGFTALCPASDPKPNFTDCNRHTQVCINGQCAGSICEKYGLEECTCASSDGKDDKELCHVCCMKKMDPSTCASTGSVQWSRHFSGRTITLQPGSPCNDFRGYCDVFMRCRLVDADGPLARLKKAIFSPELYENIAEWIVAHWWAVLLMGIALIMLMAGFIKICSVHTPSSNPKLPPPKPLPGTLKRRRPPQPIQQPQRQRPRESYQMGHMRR
ADAM17 inh – ADAM17 inhibitors, primary screen, biochemical, QFRET. Disintegrin and metalloproteinase domain-containing protein 17 (Homo sapiens), P78536. recombinant ADAM17, EDANS/DABCYL FRET peptide cleavage. inhibition, % at 6.95 µM. 370,000 compounds, 0.83% hits;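 active = inhibition above the mean of compounds lying between control limits plus 3 SD, set per campaign, cut at about 8.5% in these data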;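 note: 0% = DMSO-only wells as the low control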
A3G deaminase – APOBEC3G DNA deaminase inhibitors, primary screen, biochemical, fluorescence, single-stranded DNA substrate, uHTS; DNA dC->dU-editing enzyme APOBEC-3G (Homo sapiens), Q9HC16; recombinant A3G, ssDNA deamination FAM/TAMRA fluorescence; inhibition, % at 20 µM; 330,000 compounds, 0.28% hits; AID 493012, 2011;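 active = inhibition of at least 40% at 20 µM, with no more than 30% in the related APOBEC3A deaminase screen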;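 note: plate controls were DMSO wells with A3G for no effect and wells lacking A3G enzyme for full effect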
NRP1-CendR mod – modulators of CendR peptide binding to NRP-1, primary screen, biochemical, fluorescence polarization, uHTS; Neuropilin-1 (Homo sapiens), O14786; FAM-RPARPAR peptide binding to NRP-1; inhibition, % at 25 µM; 360,000 compounds, 0.85% hits; AID 602438, 2012;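 active = inhibition or corrected inhibition above about 18%, plus a signal ratio from 0.5 to 1.5, limit read from the data, passing the limit was not always enough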
APOBEC3A inh – APOBEC3A ssDNA deaminase inhibitors, primary screen, selectivity assay for APOBEC3G inhibitor project, biochemical, FAM/TAMRA oligo cleavage fluorescence | 330,000 compounds, 0.41% hits | recombinant A3A, FAM/TAMRA ssDNA deamination fluorescence | inhibition, % at 20 µM;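 active = at least 40% inhibition at 20 µM here, with at most 30% in a related deaminase screen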;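 note: plate controls were A3A with DMSO for no effect and wells lacking A3A enzyme for full effect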
A3A conf – APOBEC3A deaminase inhibitors, retest, confirmation, selectivity assay for APOBEC3G inhibitor project, biochemical, single concentration, fluorescence readout | 1,400 compounds, 63% hits | recombinant A3A, ssDNA deaminase UDG fluorescence assay | shares compounds with APOBEC3A inh | inhibition, % at 20 µM;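 active = inhibition reaching a set limit, 80% of the first screen's cutoff, at 20 µM in any replicate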;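 note: plate controls were DMSO wells with A3A for no effect and wells lacking A3A enzyme for full effect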
UDG A3A counter – E. coli UDG inhibitors, confirmation, counter-screen for APOBEC3A inhibitor project, biochemical, single concentration, fluorescence, FAM/TAMRA oligo. shares compounds with APOBEC3A inh. UDG counterscreen, FAM/TAMRA uracil oligo fluorescence. inhibition, % at 20 µM. 1,000 tested, under 10 active; call rule not given here
Numbers without * were called inactive; · = not tested or not shown.

SMILES | ADAM10 inh | ADAM17 inh | A3G deaminase | NRP1-CendR mod | APOBEC3A inh | A3A conf | UDG A3A counter
Cc1ccc(N2CC(C(=O)NCc3nnnn3-c3ccc(C)c(C)c3)CC2=O)cc1 (stereo not given) | -9 | 5 | -3 | 0 | 52* | 6 | -14
CCCCn1c(N)c(N(CC)C(=O)c2ccc(Cl)c([N+](=O)[O-])c2)c(=O)[nH]c1=O | 3 | -3 | 2 | 10 | 50* | 28 | ·
CCNC(=O)COC(=O)c1cc(-c2ccco2)nc2ccccc12 | -456 | -157 | 25 | -6 | 53* | 34* | -1
COC(=O)c1cc2c(c3c4ccccc4n(S(C)(=O)=O)c13)C(=O)N(Cc1ccccc1)C2 | -14 | -4 | · | · | · | · | ·
O=C(CCn1nnc2ccccc21)N1CCN(c2cccc(C(F)(F)F)c2)CC1 | 2 | 3 | · | · | · | · | ·
O=C(C(=O)N1CCC(CNS(=O)(=O)c2ccc(F)c(F)c2)CC1)c1cc2ccccc2o1 | -1 | -2 | · | · | · | · | ·
O=C(C[n+]1ccccc1)N/N=C/c1cccc(Cl)c1Cl | 4 | 2 | -7 | 12 | -3 | · | ·
COc1ccc(/C=C/c2ccc3ccccc3[n+]2C)cc1OC | · | · | 23 | -10 | 66* | 81* | 2
CC(C)(C)OC(=O)N1CCC2CCN(S(C)(=O)=O)CC21 (stereo not given) | -9 | -6 | · | · | · | · | ·
CC(C)(C)n1nc(C2CC2)c(Br)c1NC(=O)c1ccccc1Cl | 11 | 2 | · | · | · | · | ·
COc1ccc(NC(=O)c2cc(-c3ccco3)nc3ccccc23)cn1 | -232 | -70 | 14 | -13 | 52* | 45* | 2
CC1(C(=O)N2CC3(CC(c4cccc(NC(=O)COc5ccc(Cl)cc5)c4)=NO3)C[C@@H]2C(N)=O)CC1 (stereo not given in full) | 4 | -2 | -14 | 15 | -2 | · | ·
COC(=O)CCCCCCCCC(O)C[N+]1(C)CCOCC1 (stereo not given) | -1 | -1 | 23 | 11 | 53* | 78* | -3
O=C(COC(=O)c1ccc(F)c(S(=O)(=O)N2CCOCC2)c1)Nc1ccc2[nH]c(=O)[nH]c2c1 | -18 | -3 | 15 | -19 | 42* | 42* | -2
CCc1n(CC(O)COC2CCCCC2)c2ccccc2[n+]1C (stereo not given) | 2 | 2 | 20 | 9 | 67* | 71* | -2
COC(=O)[C@]12C[C@H](CC(=O)NCCc3ccccc3OC)C(=O)N(CCC3=CCCCC3)C1=C[C@H](COCc1ccccc1)O[C@@H]2C | -3 | -3 | · | · | · | · | ·
COP1(=O)CCOCC[C@H](CC(C)C)NC(=O)[C@H](CC(C)C)N1 (stereo not given in full) | -4 | -6 | · | · | · | · | ·
O=C(COC(=O)/C=C/c1ccccc1)NCc1ccc(Cl)cc1 | 7 | 2 | -8 | -3 | -3 | · | ·
COc1ccc(CSCC(=O)N/N=C/c2ccc(OCC(=O)N3CCCCC3)cc2)cc1 | -7 | -2 | 22 | 4 | 52* | 52* | -2
COc1ccc(C(=O)OCC[N+]2(C)CCOCC2)cc1 | 2 | -3 | 19 | -5 | 61* | 73* | 0
CN(C)/C=C(/C(=O)c1ccc(Cl)cc1)S(C)(=O)=O | 7 | 0 | 5 | -2 | 43* | 1 | ·
COc1ccccc1NC(=O)c1cc[n+](C)cc1 | -8 | -4 | 10 | 0 | 86* | 64* | 2
CC(=O)OC(COC1C[C@@H]2CC[C@@]1(C)C2(C)C)C[N+]1(C)CCCCC1 (stereo not given in full) | -2 | -5 | 15 | 0 | 48* | 70* | -3
O=C(Cc1c[nH]c2ccccc12)N1CCN(S(=O)(=O)c2ccc(Cl)cc2)CC1 | 4 | 3 | 0 | -14 | 40* | 0 | ·
O=C(CSc1nc2ccccc2c(=O)[nH]1)c1cccs1 | 1 | -1 | 0 | 15 | 44* | 0 | ·
SMILES | ADAM10 inh | ADAM17 inh | A3G deaminase | NRP1-CendR mod | APOBEC3A inh | A3A conf | UDG A3A counter
COc1ccc(C2C(C(C)=O)=C(C)N=c3s/c(=C\c4ccc5c(c4)OCO5)c(=O)n32)c(OC)c1 (stereo not given) | 0 | -7 | 4 | -33 | 50* | 9 | ·
CCOc1ccc(NC(=O)C2CCCN2C(=O)Oc2ccccc2)cc1 (stereo not given) | -2 | -2 | 20 | 0 | 73* | 78* | -2
COC/C=C/C1=CC2=CC(=O)C(C)(OC(=O)c3cnc4ccccc4n3)C(=O)C2=CN1C1CCCC1 (stereo not given) | · | · | 1 | · | 4 | · | ·
CC(OC(=O)c1cccc([N+](=O)[O-])c1)C(=O)NCc1ccc2c(c1)OCO2 (stereo not given) | 1 | 1 | -4 | 7 | 49* | -6 | -3
Cc1ccc(NC(=O)CSc2nnc(-c3ccccc3F)n2-c2ccccc2)c(C)c1 | 5 | 2 | · | · | · | · | ·
O=C(CN1C(=O)c2ccccc2S1(=O)=O)NCCSCc1ccccc1Cl | -6 | 2 | -5 | 9 | -1 | · | ·
CC1(C)CC(=O)N(CC(=O)N2CCN(c3cccc(Cl)c3Cl)CC2)c2ccccc2S1(=O)=O | 3 | -2 | · | · | · | · | ·
COC(=O)c1c(-c2ccc(OC)cc2)c2c(c3c4cc(OC)ccc4n(S(=O)(=O)c4ccc(C)cc4)c13)C(=O)N(C)C2 | -7 | -3 | · | · | · | · | ·
COC(=O)C1=C(C)N(Cc2ccccc2)C(=NCc2ccc(OC)cc2)N[C@H]1c1ccccc1 | 0 | -3 | 11 | -22 | 45* | 59* | -2
O=C1C2C3C=CC(C3)C2C(=O)N1c1ccncc1 (stereo not given) | -5 | -5 | -6 | -12 | 83* | -8 | -4
N=C(N)Cc1ccccc1Sc1ccccc1 | -9 | -2 | 1 | -7 | 42* | 1 | ·
CC(=O)c1ccc(NC(=O)C2Cc3ccccc3CN2C(=O)c2ccccc2)cc1 (stereo not given) | 2 | 0 | -5 | -14 | -1 | · | ·
COc1ccc(C(=O)N(C)[C@H]2C[C@H]3c4[nH]c5c(-c6ccccc6)cccc5c4CCN3C(=O)[C@H]2[C@H](C)O)cc1 | -53 | -14 | · | · | · | · | ·
CC1(C)Oc2ccc3ccc(=O)oc3c2-c2cn[nH]c21 | -9 | -9 | 24 | -6 | 59* | 65* | 5
Nc1nc2c(s1)CCCCCCCCCC2 | 3 | 0 | 18 | 5 | 50* | 38* | 2
